Laboratory results reported in PubChem BioAssay AID493165 (National Center for Advancing Translational Sciences (NCATS), 2011).
Calls of active or inactive are those of the source. The call rests on the fitted dose curve; in most records, active means well fitted curve in the direction sought with a large enough effect; inactive means no such curve, though single readings can be large or run the other way.

Assay: Retest of LOPAC molecules that induce DNA re-replication in SW480 adenocarcinoma cells.
Conditions: Hoechst DNA content imaging, 48 h; series mostly up to 45.1 µM
Text: NIH Molecular Libraries Probe Production Network [MLPCN] NIH Chemical Genomics Center [NCGC] MLPCN Grant: Fast Track K99 CA136555 Assay Provider: Melvin DePamphilis, NICHD, NIH Assay Overview Eukaryotic cells normally restrict genome duplication to once per cell division. When this process is aberrant, DNA re-replication occurs when cells reinitiate DNA replication before the first round of replication is complete. DNA re-replication induces the DNA damage response, arrests cell proliferation, and triggers apoptosis. The cell cycle components cyclin A, Cdt-1, Cdc6 and geminin are critical regulators of this process and their misregulation results in DNA re-replication in normal and cancer cells. To identify compounds that induce re-replication in normal cells, an image-based assay was used to measure DNA content of nuclei, as detected by the fluorescent DNA binding dye, Hoechst. Cell nuclei were imaged by a fluorescence scanning plate imager and compounds that induce DNA re-replication were identified by the increase of nuclei with elevated fluorescence intensity.
Assay Protocol Summary For screening, 250 cells in 5 uL/well were dispensed into black clear 1536-well plates (Aurora) using a solenoid-based dispenser. Following transfer of 23 nL compound or DMSO vehicle by a pin tool, the plates were incubated 48 hr at 37 C and 5% CO2. After addition of 1 uL/well Hoescht stain, the plates were incubated 40 min at 37 C, 5% CO2 and total intensity of fluorescent objects (nuclei) were enumerated by an Acumen Explorer Ex3 (TTP LabTech) fluorescence scanning plate imager (405 nm excitation, 500-530 nm emission). Keywords: NIH Roadmap, MLPCN, MLI, MLSMR, qHTS, NCGC, DNA replication, cancer

Row | SMILES | Potency
1 | CCCCCCN(CCCCCC)C(=O)Cc1c(-c2ccc(F)cc2)[nH]c2ccccc12 | inactive
2 | CC(=O)O[C@H]1C(=O)[C@@]2(C)C([C@H](OC(=O)c3ccccc3)[C@]3(O)C[C@H](OC(=O)[C@H](O)[C@@H](NC(=O)c4ccccc4)c4ccccc4)C(C)=C1C3(C)C)[C@]1(OC(C)=O)CO[C@@H]1C[C@@H]2O (stereo not given in full) | 169 nM (active)
3 | C[C@@H](Oc1ccc(Oc2cnc3ccc(Cl)cc3n2)cc1)C(=O)O | inactive
4 | COc1cc2c(cc1O)CC[C@@H]1[C@@H]2CC[C@]2(C)[C@@H](O)CC[C@@H]12 | 6730 nM (active)
5 | O=c1cc(-c2ccccc2)[nH]c2nc(Cl)ccc12 | 1690 nM (active)
